Vif-APOBEC3F blk = qHTS for Inhibitors of Vif-A3F Interactions: qHTS | HeLa A3F-eYFP + Vif (tagged APOBEC3F with the HIV-1 protein that degrades it), YFP fluorescence increase | Potency, µM (highest dose often 46.1 µM) | 390,000 tested, 0.2% active | AID 602313, 2012; also: nearly all actives have a fitted effect of over 65% in size
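Fluorescence increase (Ex 488/Em 500-530) after overnight compound treatment at 37 deg C flags inhibition of Vif-driven A3F-eYFP loss in stable HeLa A3F-eYFP/Vif cells seeded overnight beforehand.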
VDR inh = Inhibitors of the vitamin D receptor (VDR): qHTS; Vitamin D3 receptor (Homo sapiens), P11473; VDR-SRC2-3 peptide fluorescence polarization, 2 h; Potency, µM, actives largely listed as inhibitors; 400,000 tested, 0.93% active; AID 504847, 2011
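FP read-out; VDR + SRC2-3 coactivator peptide; 23 nl compound by pintool; 2 h RT incubation; reagents held at 4 deg C, protected from light.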
Vif-APOBEC3G blk = qHTS for Inhibitors of Vif-A3G Interactions: qHTS. HeLa A3G-eYFP + Vif (tagged APOBEC3G with the HIV-1 protein that degrades it), YFP fluorescence, overnight. Potency, µM (series often up to 46.1 µM), hits mostly inhibitors. 410,000 tested, 0.076% active. AID 602310, 2012; also: nearly all actives have a fitted effect of over 60% in size
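Read-out is eYFP fluorescence (Ex 488/Em 500-530) from Vif-expressing HeLa A3G-eYFP cells; more signal means A3G escaped Vif-mediated degradation. Cells plated overnight, compound pinned in, incubated overnight at 37 deg C.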
TSHR antagonist = Antagonists of the Thyroid Stimulating Hormone Receptor: HTS campaign; activity change, negative = inhibition, % at 11.5 µM; Thyrotropin receptor (Homo sapiens), P16473; 330,000 tested, 0.2% active; TSHR-expressing cells, TSH-stimulated cAMP HTRF, 2 h; hits give low values;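 active = activity change below a set negative limit, meaning inhibition stronger than a set level, cut at about -70% in these data; inconclusive = activity change between two set negative limits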
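TSHR-expressing cells, 200/well, pre-treated with compound, then stimulated with EC80 TSH (4nM final) for 2 hours at 37 deg C. cAMP measured by competitive HTRF: anti-cAMP cryptate antibody in lysis buffer plus cAMP-d2, read after 30 minutes at room temperature.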
PLK1 PBD inh = qHTS for Inhibitors of PLK1-PDB (polo-like kinase 1 - polo-box domain): Primary Screen | Serine/threonine-protein kinase PLK1 (Homo sapiens), P53350 | 360,000 tested, 2.8% active | Plk1 PBD binding of FITC phosphopeptide, fluorescence polarization | Potency, µM, most hits filed as inhibitors; also: series mostly up to about 57 µM; nearly all actives have a fitted effect of over 65% in size
Target sequence (P53350 whole entry, looked up, the tested form may be a part): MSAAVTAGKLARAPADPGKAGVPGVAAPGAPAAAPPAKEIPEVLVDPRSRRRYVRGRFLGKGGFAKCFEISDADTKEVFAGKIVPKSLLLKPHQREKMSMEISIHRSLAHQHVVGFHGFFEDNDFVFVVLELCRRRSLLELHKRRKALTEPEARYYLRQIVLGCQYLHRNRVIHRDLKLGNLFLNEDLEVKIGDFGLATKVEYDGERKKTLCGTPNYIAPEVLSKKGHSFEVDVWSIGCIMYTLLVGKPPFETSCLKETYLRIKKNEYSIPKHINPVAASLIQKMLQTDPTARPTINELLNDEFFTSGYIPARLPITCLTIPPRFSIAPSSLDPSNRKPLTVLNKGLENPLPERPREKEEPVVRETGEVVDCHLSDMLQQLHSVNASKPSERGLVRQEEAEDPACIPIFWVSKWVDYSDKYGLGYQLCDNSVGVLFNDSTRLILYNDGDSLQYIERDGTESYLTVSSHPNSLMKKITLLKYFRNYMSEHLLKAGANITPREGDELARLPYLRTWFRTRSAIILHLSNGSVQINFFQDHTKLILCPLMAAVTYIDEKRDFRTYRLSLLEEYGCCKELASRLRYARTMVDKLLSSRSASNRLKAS
A number is an active result; ! = not active in a repeat. Only some compounds are listed: those with a hit (about 3.1% of all), similar ones and a draw of the others. Unless noted, calls follow the shape of the dose curve; as a rule, active = well fitted curve in the direction sought with a large enough effect; inconclusive = small, poorly fitted or top-dose-only effect, or another doubt; inactive = no such curve, though single readings can be large; an effect the other way counts as inactive or inconclusive.

For CN(C)c1ccc(NC(=O)Nc2csc3ccccc23)cc1 the results were Vif-APOBEC3F blk inactive, VDR inh inactive, Vif-APOBEC3G blk inactive, TSHR antagonist inactive and PLK1 PBD inh inactive.
Screening N#CC(C#N)=C1C=CC=CN1/C(=C\c1ccco1)C(=O)c1ccc(Cl)cc1 returned Vif-APOBEC3F blk inconclusive, VDR inh 8.91µM, Vif-APOBEC3G blk inconclusive, TSHR antagonist -83.8 and PLK1 PBD inh 11.9µM.
For CC1(C)CC(=O)C(C=NCCN2CCN(C3CC(=O)N(c4ccc(Br)cc4)C3=O)CC2)=C(O)C1 (stereo not drawn) the results were Vif-APOBEC3F blk inactive, VDR inh inactive, Vif-APOBEC3G blk inactive, TSHR antagonist inactive and PLK1 PBD inh 27µM.
Screening COc1ccc(/C=C/C(=O)c2cc(O)ccc2O)cc1 returned VDR inh 7.9µM.
`COC1=C(Br)C(=O)c2ncccc2C1=O` gave Vif-APOBEC3F blk 11µM, VDR inh 3.5µM, Vif-APOBEC3G blk inactive and PLK1 PBD inh 1.9µM.
CC(C)(C)OC(=O)N1CCN(/[N+]([O-])=N/Oc2ccc([N+](=O)[O-])cc2[N+](=O)[O-])CC1 was read as Vif-APOBEC3G blk inactive.
Screening CCC1CC=CC2C1C(=O)N(Cc1ccccc1)C2c1ccc(OC)c(Cl)c1 (stereo not drawn) returned VDR inh inactive and Vif-APOBEC3G blk inactive.
`Cc1ccc(C)c(NC(=O)C(CC(C)C)N2Cc3ccccc3C2=O)c1` (stereo not drawn) gave Vif-APOBEC3F blk inactive, VDR inh inactive and Vif-APOBEC3G blk inactive.
For O=C1C(SCCO)=C(SCCO)C(=O)c2ccccc21 the results were Vif-APOBEC3F blk inconclusive, VDR inh 5.62µM, Vif-APOBEC3G blk inconclusive, TSHR antagonist -86.5! and PLK1 PBD inh 2.12µM.
For CCOC(=O)CNC(=O)CSc1nnc(SCC(=O)NCC(=O)OCC)s1 the results were Vif-APOBEC3F blk inactive, VDR inh inactive, Vif-APOBEC3G blk inactive, TSHR antagonist inactive and PLK1 PBD inh inactive.
`O=C1N=C(N2CCOCC2)S/C1=C/c1ccc(-c2ccccc2Cl)o1` gave Vif-APOBEC3F blk inactive, VDR inh inactive, Vif-APOBEC3G blk inactive, TSHR antagonist inactive and PLK1 PBD inh inactive.
Cc1nn(C)c(C)c1N1C(=O)c2cccc3c(N)ccc(c23)C1=O was read as Vif-APOBEC3F blk inconclusive, VDR inh inactive, Vif-APOBEC3G blk inactive, TSHR antagonist inactive and PLK1 PBD inh 2.7µM.
Screening CCCCn1c(=O)c2ccccc2n2c(=S)[nH]nc12 returned Vif-APOBEC3F blk inactive, VDR inh inactive, Vif-APOBEC3G blk inactive, TSHR antagonist inactive and PLK1 PBD inh 27µM.
CN1CSC2=C(C#N)C(c3cccc(OCc4ccccc4)c3)CC(=O)N2C1 (stereo not drawn) was read as Vif-APOBEC3F blk inactive, VDR inh 44.7µM, Vif-APOBEC3G blk inconclusive, TSHR antagonist inactive and PLK1 PBD inh 16.8µM.
Screening N#C/C(=C/c1ccc(N2CCCCC2)o1)c1cccc(F)c1 returned Vif-APOBEC3F blk 10µM, VDR inh 40µM, Vif-APOBEC3G blk inconclusive, TSHR antagonist inactive and PLK1 PBD inh inactive.
Cn1c(SCC(=O)N2CCCC2)nc2cccnc21 was read as Vif-APOBEC3F blk inactive, VDR inh inactive, Vif-APOBEC3G blk inactive, TSHR antagonist inactive and PLK1 PBD inh inactive.
`Cc1ccc(/C=C2/C(=O)N(c3ccccc3)C(=S)N2C)o1` gave Vif-APOBEC3F blk inactive, VDR inh 79µM, Vif-APOBEC3G blk inactive, TSHR antagonist inactive and PLK1 PBD inh inactive.
c1cc2c(cc1-c1csc(NNC3=NCCCCC3)n1)OCCO2 was read as Vif-APOBEC3F blk inactive, VDR inh inconclusive, Vif-APOBEC3G blk inactive, TSHR antagonist inactive and PLK1 PBD inh 19µM.
COc1ccc2[nH]c(C)c(C(=O)CNc3nccs3)c2c1 was read as Vif-APOBEC3G blk inactive.
`CCOc1ccc(NC(=O)CN2CCc3cc4c(cc3C2)OCCCO4)cc1OCC` gave Vif-APOBEC3F blk inactive, VDR inh inactive, Vif-APOBEC3G blk inactive, TSHR antagonist inactive and PLK1 PBD inh 29.9µM.
COc1cc(C(C2=C(O)CC(C)(C)CC2=O)C2C(=O)CC(C)(C)CC2=O)cc(OC)c1OC (stereo not drawn) was read as Vif-APOBEC3F blk inactive, VDR inh inconclusive, Vif-APOBEC3G blk inactive, TSHR antagonist inactive and PLK1 PBD inh 19µM.
Cc1ccccc1Cn1c(O)c(N=NC(=S)Nc2ccccc2F)c2ccccc21 was read as Vif-APOBEC3F blk inactive, VDR inh inactive, Vif-APOBEC3G blk inactive, TSHR antagonist inactive and PLK1 PBD inh inactive.
For O=C(O)CC(NCc1ccco1)C(=O)OCCCl (stereo not drawn) the results were Vif-APOBEC3F blk inactive, VDR inh inactive, Vif-APOBEC3G blk inactive, TSHR antagonist inactive and PLK1 PBD inh inactive.
`COc1ccc(C(=O)C2CCCN(C(=O)c3ccc(C(C)=O)s3)C2)c(C)c1` (stereo not drawn) gave Vif-APOBEC3F blk inactive, VDR inh inactive, Vif-APOBEC3G blk inactive, TSHR antagonist inactive and PLK1 PBD inh 30µM.
Screening Cc1ccc(N(Cc2cc3cccc(C)c3[nH]c2=O)S(=O)(=O)c2ccccc2)c(C)c1 returned Vif-APOBEC3F blk inactive, VDR inh inconclusive, Vif-APOBEC3G blk inactive, TSHR antagonist inactive and PLK1 PBD inh 15µM.
For O=C(/C=C/c1ccccn1)c1cc(Br)ccc1O the results were Vif-APOBEC3F blk inactive, VDR inh inconclusive, Vif-APOBEC3G blk inactive, TSHR antagonist inactive and PLK1 PBD inh 11µM.
Screening COc1ccccc1NC(=O)NCCC1=CCCCC1 returned Vif-APOBEC3F blk inactive, VDR inh inconclusive, Vif-APOBEC3G blk inactive, TSHR antagonist inactive and PLK1 PBD inh 24µM.
Screening COc1cccc([C@@H]2Oc3ccc(Br)cc3C(=O)[C@H]2OC(=O)NS(=O)(=O)c2ccc(F)cc2)c1 returned VDR inh inactive.
Cc1ccc(Cn2cnc3c(cnn3C(C)(C)C)c2=O)cc1F was read as Vif-APOBEC3G blk inactive.
NCC1OC(O[C@H]2[C@H](O)[C@@H](OC3C(O)C(N)CC(N)C3OC3OC(CO)C(O)C(O)C3N)O[C@@H]2CO)C(N)C(O)C1O (stereo partly drawn) was read as VDR inh inactive and TSHR antagonist inactive.
`C=CCCC1CN(CCCC)S(=O)(=O)c2c(F)cccc2O1` (stereo not drawn) gave Vif-APOBEC3F blk inactive, VDR inh 89µM, Vif-APOBEC3G blk inactive and PLK1 PBD inh 21µM.
`N=C(C[C@@H](O)COc1ccccc1-c1ccccc1)N1CCCCC1` gave VDR inh inactive.
